High-throughput results: PubChem BioAssay, National Center for Advancing Translational Sciences (NCATS)
A350 fluor: A350 region autofluorescence | Compound autofluorescence, 340/450 nm, Alexa 350 dye-equivalents; hits give high values | max dye-equivalent concentration, M | 59,000 compounds, 11% hits | AID 590; in the data active means max dye-equivalent concentration above about 10 nM; inconclusive means mostly about 1.1 nM to 9.6 nM
HSD17B inh: blocks hydroxysteroid 17-beta dehydrogenase activity; Q99714; recombinant HSD17B10, NADH fluorescence kinetic; Potency, µM (highest dose often 57.1 µM), hits mostly inhibitors; 75,000 compounds, 7.6% hits;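 further: the protocol describes HADH2 (HSD17B10) and not the HSD17B4 of the title; nearly all actives have a fitted effect of over 70% in size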
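Enzyme plus compound, 15 min room temperature; substrate mix added (NAD+ 1 mM, beta-hydroxybutyryl-CoA 90 uM final); plates read kinetically for NADH fluorescence. HADH2 was His-tagged, E. coli-derived, 20 nM.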
4-MU autofl: 4-MU region autofluorescence; compound autofluorescence, 340/450 nm, 4-MU equivalents; hits give high values; max dye-equivalent concentration, M; 59,000 compounds, 11% hits; in the data active means max dye-equivalent concentration above about 10 nM; inconclusive means mostly about 1.1 nM to 9.6 nM
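Compounds in 100 mM Tris, pH 8.0, incubated 15 min at room temperature, then fluorescence read at 340 nm excitation/450 nm emission. Signal converted to 4-MU dye-equivalent concentration using an on-plate six-point 4-MU standard curve.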
CRE Fsk mod: alters forskolin-stimulated CRE reporter signaling in CHO cells. AID 662. 71,000 compounds, 2.5% hits. Potency, µM (top dose mostly 38.2 µM), usual class: activators. CHO CRE-bla reporter (cAMP response element driving beta-lactamase), forskolin EC10, beta-lactamase ratio; active means well fitted activation curve with a large enough effect in the signal ratio, with a control signal flat, not every such curve was filed as active; inconclusive means small, poorly fitted or top-dose-only effect, or effect the other way, or a change in a side signal; the % refers to the signal ratio
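Reporter-gene assay: CHO cells with beta-lactamase behind cAMP responsive elements, co-treated with compound and EC10 NKH 477 for 3 hours at 37 degrees Celsius. Activity came from the 460/530 nm CCF4 emission ratio.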
HADH2 inh: inhibitors of human HADH2 dehydrogenase; Q99714; recombinant HADH2, NADH fluorescence, beta-hydroxybutyryl-CoA; Potency, µM (doses to about 57.1 µM), usual class: inhibitors; 73,000 compounds, 3.4% hits; further: nearly all actives have a fitted effect of over 60% in size
Target sequence (Q99714 whole entry, looked up, one chain of several): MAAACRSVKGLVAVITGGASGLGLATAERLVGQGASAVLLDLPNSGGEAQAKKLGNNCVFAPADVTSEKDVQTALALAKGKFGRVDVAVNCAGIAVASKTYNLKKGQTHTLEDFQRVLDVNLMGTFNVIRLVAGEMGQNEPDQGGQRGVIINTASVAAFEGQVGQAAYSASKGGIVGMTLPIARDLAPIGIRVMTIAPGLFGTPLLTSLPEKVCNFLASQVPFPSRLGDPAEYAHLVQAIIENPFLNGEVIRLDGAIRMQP
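Buffer 100 mM Tris-HCl pH 9.0/0.01% Tween-20; HADH2 20 nM; NAD+ 1 mM; beta-hydroxybutyryl-CoA 90 uM (all final). 15 min cpd preincubation, RT.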
AID923: qHTS Assay for Allosteric/Competitive Inhibitors of Caspase-1: Spectroscopic Profiling in AFC Spectral Region. Potency, µM (series often up to 57.5 µM), most hits filed as activators. 75,000 compounds, 1.1% hits. compound fluorescence, AFC spectral region (405/520 nm). AID 923, 2007
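Titrations up to 57 uM read every 20 sec for 3 min (405/520 nm) with 50 nM caspase 1 and 5 uM Ac-WEHD-AFC, pH 7.5 HEPES buffer. Fluorescence-vs-time intercept gave baseline, scaled against on-plate AFC standard.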
A number is an active result; [ ] = dose if it differs, or a comment. Shown are actives, neighbours in structure and some others; about 14% of the full set was active somewhere. Unless noted, the call rests on the fitted dose curve; in most records, active means well fitted curve in the direction sought with a large enough effect; inconclusive means small, poorly fitted or top-dose-only effect, or another doubt; inactive means no such curve, though single readings can be large; an effect the other way counts as inactive or inconclusive.

How did NCCSCc1ccccc1Cl do in these assays?
A350 fluor: inactive; HSD17B inh: inactive[11.4 µM]; 4-MU autofl: inactive; CRE Fsk mod: inactive[7.6 µM]; HADH2 inh: inactive[11.4 µM]; AID923: inactive[11.5 µM]

What do the screens show for `COCCN(CCOC)c1nc(C)nc2c1nc(-c1ccccc1)n2CCN(C)C`?
HSD17B inh: 32µM; CRE Fsk mod: inconclusive; HADH2 inh: inconclusive; AID923: inactive

How did N#CC1=C(N)SC(N)=C(C#N)C1CCC1CCCCC1 do in these assays?
A350 fluor: inactive; HSD17B inh: 32µM; 4-MU autofl: inactive; CRE Fsk mod: inactive; HADH2 inh: 13µM; AID923: inactive

How did Cc1ccc(C2C(C#N)=C(N)Oc3c2sc2ccccc32)o1 (centres undefined) do in these assays?
HSD17B inh: inconclusive; CRE Fsk mod: inconclusive; HADH2 inh: 3.2µM; AID923: inactive

Results for C=CCn1c(=O)c2ccccc2n2c(Sc3nnnn3-c3ccccc3)nnc12 ?
A350 fluor: inactive; HSD17B inh: inconclusive; 4-MU autofl: inactive; CRE Fsk mod: inactive; HADH2 inh: inactive; AID923: inactive

What do the screens show for `COc1cccc(-c2ccc3ncnc(NCc4ccccc4)c3c2)c1`?
A350 fluor: inactive; HSD17B inh: 25µM; 4-MU autofl: inactive; CRE Fsk mod: inactive; HADH2 inh: inconclusive; AID923: inactive

What do the screens show for `CCCn1c(C)nc2c(NCCN3CCCCC3)nc(C)nc21`?
HSD17B inh: inactive; CRE Fsk mod: inactive; HADH2 inh: inactive; AID923: inactive

What do the screens show for `O=CCCCC=O`?
HSD17B inh: inactive; CRE Fsk mod: inconclusive; HADH2 inh: inactive; AID923: inactive

How did COc1cc2cc(CN(CCCO)S(=O)(=O)c3ccccc3Cl)c(=O)[nH]c2cc1OC do in these assays?
A350 fluor: 2.3e-07M; HSD17B inh: inconclusive; 4-MU autofl: 2.2e-07M; CRE Fsk mod: inactive; HADH2 inh: inactive; AID923: inactive

What do the screens show for `Cc1nn(-c2ccc(F)cc2)c2sc(C(=O)OC3CCOC3=O)cc12` (centres undefined)?
A350 fluor: 4.6e-07M; HSD17B inh: 25µM; 4-MU autofl: 3.1e-07M; CRE Fsk mod: inconclusive; HADH2 inh: inactive; AID923: inactive

Results for COCCNc1ncnc2ccc(-c3cccc(OC)c3)cc12 ?
A350 fluor: inactive; HSD17B inh: 25µM; 4-MU autofl: inactive; CRE Fsk mod: inactive; HADH2 inh: inactive; AID923: inactive

Results for CCCC[C@@H]1C[C@H]1C(NC(=O)c1ccccc1)c1ccccc1C(F)(F)F (some centres undefined) ?
HSD17B inh: inactive; CRE Fsk mod: inactive; HADH2 inh: inactive; AID923: inactive

Results for CC(=O)c1c(C)nc2cc(Cl)ccc2c1N ?
A350 fluor: inactive; HSD17B inh: inactive; 4-MU autofl: inactive; CRE Fsk mod: 10µM; HADH2 inh: inactive; AID923: inactive

Results for CC(=O)C1=C(O)C(=O)N(Cc2ccco2)C1c1ccc(F)cc1 (centres undefined) ?
A350 fluor: inactive; HSD17B inh: inactive; 4-MU autofl: inactive; CRE Fsk mod: inactive; HADH2 inh: inconclusive; AID923: inactive

Results for CC(CN(C)C)NC(=O)c1ccc(-n2c(=O)c(=O)[nH]c3ccccc32)cc1 (centres undefined) ?
HSD17B inh: inactive; HADH2 inh: inactive; AID923: inactive

Results for Cc1nc(NC2CCCCC2)c2nc(-c3ccccc3)n(CCCN3CCCCC3C)c2n1 (centres undefined) ?
HSD17B inh: 20µM; CRE Fsk mod: inactive; HADH2 inh: inactive; AID923: inactive

What do the screens show for `O=C1C2C3C=CC(CO)(O3)C2C(=O)N1c1ccc(-c2ccccc2)cc1` (centres undefined)?
HSD17B inh: 20µM; CRE Fsk mod: inconclusive; HADH2 inh: inactive; AID923: inactive

How did COCCCn1cnc2c(c1=O)c1nc3ccccc3nc1n2-c1ccccc1 do in these assays?
A350 fluor: 5.4e-07M; HSD17B inh: 10µM; 4-MU autofl: 4e-07M; CRE Fsk mod: inconclusive; HADH2 inh: inactive; AID923: inactive
